Results: PubChem BioAssay (NCI)
Compounds without any hit were thinned out: in the full panel of roughly 79,000, 15% have a hit. Calls of active or inactive are those of the source. No stated cut-off is given here; in the data, active means growth inhibition above about 70%; inactive means the rest.

Legend:
[1] = NCI Yeast Anticancer Drug Screen. Data for the rad50 strain (AID 155);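 further: 0% = growth of vehicle-only cultures of the same strain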; conditions: S. cerevisiae rad50 strain growth inhibition; at 50.0 µM; active compounds read high
Method in brief: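 Relative growth inhibition (compound vs vehicle) was measured in yeast with a defined repair-gene alteration.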

[2] = NCI Yeast Anticancer Drug Screen. Data for the mec2-1 strain (AID 157); conditions: S. cerevisiae mec2-1 strain, at 50.0 µM, active compounds read high
Method in brief: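 Cells of the genetically defined mec2-1 yeast strain are incubated with test compound. Inhibition of growth is calculated against vehicle-treated controls.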

[3] = NCI Yeast Anticancer Drug Screen. Data for the sgs1 mgt1 strain (AID 161);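 further: 0% = growth of cultures given vehicle only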; conditions: S. cerevisiae sgs1 mgt1 strain, at 50.0 µM, active compounds read high
Method in brief: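 Mutant yeast exposed to compound; growth scored against vehicle-only wells.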

[4] = NCI Yeast Anticancer Drug Screen. Data for the cln2 rad14 strain (AID 165);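 further: 0% = growth equal to vehicle treated cultures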; conditions: S. cerevisiae cln2 rad14 strain, at 50.0 µM, active compounds read high
Method in brief: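 The screen exposed genetically defined yeast (cln2 rad14) to test compounds and scored growth inhibition relative to vehicle-treated controls.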

[5] = NCI Yeast Anticancer Drug Screen. Data for the bub3 strain (AID 167); conditions: S. cerevisiae bub3 mutant strain, at 50.0 µM, active compounds read high
Method in brief: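 Screening used yeast with an engineered genetic alteration affecting cell cycle control. Compound-exposed cultures were compared with vehicle cultures, and reduced growth was taken as inhibition.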

[6] = NCI Yeast Anticancer Drug Screen. Data for the mlh1 rad18 strain (AID 175); conditions: S. cerevisiae mlh1 rad18 strain growth inhibition; at 50.0 µM; active compounds read high
Method in brief: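 Compound-treated yeast growth, normalised to vehicle controls. Strain bears defined DNA repair mutations.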

Measured: growth inhibition

COC(=O)C(C(=O)C(N)=O)c1csc(-n2nc(-c3ccccc3)cc2-c2ccccc2)n1 (centres undefined)
inactive: [1] -1.5% | [2] -13.4% | [3] -13.8% | [4] 10.2% | [5] 30.2% | [6] -7.2%

C[C@@H](O)[C@H](NSc1ccccc1[N+](=O)[O-])C(=O)NCCc1nc(-c2nc(C(=O)NCCCBr)cs2)cs1
inactive: [1] -0.8% | [2] 2.35% | [3] -2.1% | [4] -21.5% | [5] 1.55% | [6] 13%

CCN1CCCC(N)C1 (centres undefined)
inactive: [1] -26.1% | [2] -23.2% | [3] -34.9% | [4] 11.8% | [5] -41.8% | [6] -27.9%

O=P(CCC(F)(F)C(F)(F)C(F)(F)C(F)(F)C(F)(F)C(F)(F)C(F)(F)F)(N1CC1)N1CC1
inactive: [1] 25.4% | [2] -1.9% | [3] 8.15% | [4] -9.75% | [5] -1.2% | [6] 1.95%

CN(C)CSC(=S)NCCNC(=S)SCN(C)C
inactive: [1] 1.6% | [2] -19.6% | [3] 24.8% | [4] 5.95% | [5] 4% | [6] -4.1%

CCCCC(CC)COCCC(=O)O (centres undefined)
inactive: [1] -9.55% | [2] -8.55% | [3] -4.25% | [4] -55.9% | [5] -19.8% | [6] -18.8%

CC1(C)CSC(C)(C)C(=O)N1
inactive: [1] 4.9% | [2] -1.95% | [3] -3.6% | [4] -6.85% | [5] -2.2% | [6] -1.1%

CC12CC(c3ccccc3)C(C)(C(c3ccccc3)=C1c1ccccc1)C2(O)c1ccccc1 (centres undefined)
inactive: [1] -2.85% | [2] 0.1% | [3] 12.7% | [4] -13.3% | [5] -2.45% | [6] 13.4%

OCC1CCCC(n2cnc3c(=S)nc[nH]c32)O1 (centres undefined)
inactive: [1] -8.4% | [2] -21.8% | [3] -20.2% | [4] -10.7% | [5] -42.2% | [6] 6.4%

CC(C)(C=O)OC(=O)c1cc([N+](=O)[O-])cc([N+](=O)[O-])c1
inactive: [1] 7.2% | [2] -14.2% | [3] 27.4% | [4] 29.8% | [5] -8% | [6] 1.6%

Clc1ccc(NC2=NCCN=C(Nc3ccc(Cl)c(Cl)c3)SS2)cc1Cl
inactive: [1] -26.9% | [2] -21.4% | [3] -14.7% | [4] -14.1% | [5] -28.1% | [6] -33.6%

CC(O)CCC(C)(C)[N+](=O)[O-] (centres undefined)
inactive: [1] 3.15% | [2] -6.85% | [3] 0.1% | [4] 10.8% | [5] 0.25% | [6] -0.9%

CCOc1cc(CC[N+](C)(C)C)c2c(ccc3ccc(OC)c(OC)c32)c1OC
inactive: [1] 18.1% | [2] -10.8% | [3] -5.4% | [4] 13.5% | [5] -15.8% | [6] -14.2%

COc1ccc(NC(=O)CSc2nc(C)nc3c2sc(=S)n3-c2ccccc2)cc1
inactive: [1] -16.7% | [2] -4.85% | [3] 2.95% | [4] 2.65% | [5] -3.5% | [6] 4.45%

CC1(C)C(c2ccccc2)=NN(O)c2ccccc21
inactive: [1] -22.3% | [2] -15.8% | [3] 0.25% | [4] 15.4% | [5] -4.5% | [6] -9.4%

CC(=O)/C=C(/C=N/O)c1ccccc1
inactive: [1] 10.7% | [2] -27.1% | [3] 14.2% | [4] 7.75% | [5] 10.1% | [6] -55.8%

O=S1(=O)COc2ccccc2-c2ncncc21
inactive: [1] 10.2% | [2] -9.85% | [3] -2.35% | [4] 31.2% | [5] -2.6% | [6] -11.8%

Cc1ccc(C(N)=O)cc1
inactive: [1] 20% | [2] -8.65% | [3] -1.55% | [4] -31.1% | [5] 17.9% | [6] 42.1%

COc1ccc2cc1Oc1ccc(cc1)CC1=NCCc3cc(OC)c(OC)c(c31)Oc1cc3c(cc1OC)CCN(C)C3C2 (centres undefined)
inactive: [1] -8.75% | [2] -14.6% | [3] -12.4% | [4] 4.5% | [5] 3.15% | [6] 9.4%

O=C(c1ccccc1)C(N=Nc1ccccc1)(c1ccccc1)c1ccccc1
inactive: [1] 4.15% | [2] -6% | [3] -1.8% | [4] -7.05% | [5] -0.85% | [6] 21.6%

C1CCC(C2CCCC[N-]2)[N-]C1.[Cl][Cu][Cl] (centres undefined)
inactive: [1] 7.35% | [2] 10.3% | [3] 9.85% | [4] 9.6% | [5] -4.85% | [6] 13.7%

CO[C@H]1C[C@H]2CC[C@@]1(C)C2(C)C
inactive: [1] 8.85% | [2] 12.6% | [3] 3.7% | [4] -18.9% | [5] 0.4% | [6] -5.55%

OC1COC(c2ccccc2)OC1C(O)C1OC(c2ccccc2)OCC1O (centres undefined)
inactive: [1] 5.3% | [2] -3.8% | [3] 12.2% | [4] -38.9% | [5] -8.2% | [6] 10.7%

O=C(Nc1ccc(F)cc1)Nc1ccc(I)cc1
inactive: [1] 13.2% | [2] 1.15% | [3] 5.6% | [4] 15.4% | [5] 17.2% | [6] 8.95%

COc1ccccc1C1C2=C(COC2=O)Oc2cc3c(cc21)OCO3 (centres undefined)
inactive: [1] -20.8% | [2] -8.25% | [3] -29.1% | [4] 3.75% | [5] 0.4% | [6] -11.9%

CCCCCCCCCCCCCCCCCC(=O)OCC1CO1 (centres undefined)
inactive: [1] 23.2% | [2] 10.3% | [3] 21.6% | [4] 13.2% | [5] 18.9% | [6] 21.1%

C1CCCN(NC2=NCCO2)CC1
inactive: [1] 18.8% | [2] 4.8% | [3] 7.3% | [4] 5.95% | [5] 1.45% | [6] 25.9%

CCOC(=O)C1(C(O)(C2CC2)C2(C(=O)OCC)CC2)CC1
inactive: [1] -9.1% | [2] -11.6% | [3] -12.3% | [4] -29.9% | [5] 13.1% | [6] 5.45%

OCCN(c1ccccc1)c1nc(N(CCO)c2ccccc2)nc(N(CCO)c2ccccc2)n1
inactive: [1] 2.7% | [2] 8.8% | [3] 32.5% | [4] 7.75% | [5] 29.9% | [6] 1.7%

CCOC(=O)/C=C\n1c(=O)cc(C)c2ccccc21
inactive: [1] 8.85% | [2] 23.7% | [3] 7.45% | [4] 18.4% | [5] -2.75% | [6] -1.15%

O=C(OC[P+](c1ccccc1)(c1ccccc1)c1ccccc1)c1ccccc1
active: [6] 81.2%
inactive: [1] 44% | [2] 47.1% | [3] 44.9% | [4] 33.8% | [5] 38.6%

CN(Cc1ccccc1)c1ccc(C(=O)O)cc1
inactive: [1] -2.65% | [2] 2.3% | [3] -5.55% | [4] -19% | [5] -23.6% | [6] 7%

COc1ccc(Cc2cc3c(cc2OCC(=O)N2CCOCC2)OCO3)cc1
inactive: [1] -3.25% | [2] -9.5% | [3] -4.25% | [4] -37.7% | [5] 20.4% | [6] -3.3%

COc1cc(C2[C@H]3C(=O)N(c4ccc(Cc5ccc(N6C(=O)[C@@H]7ON(c8ccccc8)C(c8cc(OC)c(OC)c(OC)c8)[C@@H]7C6=O)cc5)cc4)C(=O)[C@H]3ON2c2ccccc2)cc(OC)c1OC (some centres undefined)
inactive: [1] -2.25% | [2] 5.2% | [3] 3.75% | [4] 27.5% | [5] 25.9% | [6] -6.3%

c1ccc2c3nnc(c2c1)SCCCSc1nnc(c2ccccc12)SCCCS3
inactive: [1] -9.3% | [2] -13.3% | [3] -2.5% | [4] 1.6% | [5] 1.8% | [6] -0.95%

OCC(OC/C=C/CCl)c1ccc(Cl)cc1 (centres undefined)
inactive: [1] -6.75% | [2] 8.7% | [3] 0.2% | [4] -0.15% | [5] -9.5% | [6] -15.9%

CN(C)c1nc(=O)c2ccccc2o1
inactive: [1] -41% | [2] -14.1% | [3] -28.4% | [4] -36.5% | [5] -7.75% | [6] -5.05%

CCOC(=O)CON
inactive: [1] -7.35% | [2] 1.9% | [3] -7.45% | [4] -51% | [5] -12.4% | [6] -5.8%

COc1ccc(C(CC(=O)O)CC(=O)O)cc1[N+](=O)[O-]
inactive: [1] 0.75% | [2] -1.7% | [3] -2.1% | [4] -6.2% | [5] 15.9% | [6] 10.8%
